# MsrA inhibitor: bovine MsrA inhibition; purified bovine MsrA, absorbance read-out; inhibition, % at 15.5 µM; 360,000 tested, 0.75% active; in the data active = inhibition above about 4.5%;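 also: 0% = vehicle wells with enzyme and 100% = reference inhibitor wells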
# sPLA2-III inh: Inhibits HGIII-sPLA2 liposome hydrolysis, primary screen; inhibition, % at 12.2 µM; QFRET BODIPY PC-A2 liposome hydrolysis, fluorescence; Q9NZ20; 370,000 tested, 0.56% active;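 active = inhibition above mean plus 3 SD of compounds lying within the high and low control bounds, cut at about 19% in these data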;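 also: 0% = median of test compound wells and 100% = no enzyme DMSO wells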
# Target sequence (Q9NZ20 whole entry, looked up): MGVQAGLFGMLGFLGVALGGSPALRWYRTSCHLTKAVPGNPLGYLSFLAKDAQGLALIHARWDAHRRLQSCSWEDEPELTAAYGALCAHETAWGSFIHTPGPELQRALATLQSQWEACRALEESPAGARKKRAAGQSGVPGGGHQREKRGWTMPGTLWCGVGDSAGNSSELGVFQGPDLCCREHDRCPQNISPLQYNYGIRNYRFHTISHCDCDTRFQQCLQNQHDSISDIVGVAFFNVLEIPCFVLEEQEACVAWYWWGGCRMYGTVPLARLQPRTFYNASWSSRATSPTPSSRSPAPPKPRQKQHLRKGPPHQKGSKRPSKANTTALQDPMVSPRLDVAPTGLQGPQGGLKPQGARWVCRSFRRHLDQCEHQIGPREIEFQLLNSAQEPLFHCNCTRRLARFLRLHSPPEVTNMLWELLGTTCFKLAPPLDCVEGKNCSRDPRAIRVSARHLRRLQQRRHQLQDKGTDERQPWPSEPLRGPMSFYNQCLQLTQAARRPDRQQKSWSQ
# rCAG RNA binder: binds r(CAG) RNA repeats. AID 651821. 370,000 tested, 1.3% active. inhibition, % at 3 µM. r(CAG) RNA repeat, TO-PRO-1 dye displacement fluorescence;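 active = inhibition above the plate cutoff, the mean of all test compounds on that plate plus 3 SD, cut at about 35% in these data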;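 also: 0% = DMSO alone and 100% = 100 µM mitoxantrone as full dye displacement; higher means more dye released from RNA so lower well fluorescence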
# bovine MsrA act: activators of bovine methionine sulfoxide reductase A; AID 602163; 360,000 tested, 0.3% active; activation, % at 10.6 µM; purified bovine MsrA, absorbance read-out; in the data active = activation above about 7.5%;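 also: 0% = vehicle and 100% = reference activator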
# rCAG bind conf: r(CAG) RNA repeat binding, confirmation. shares compounds with rCAG RNA binder. TO-PRO-1 dye displacement fluorescence. inhibition, % at 3 µM. 4,300 tested, 70% active. AID 652065;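 active = inhibition above a per-plate cutoff, the mean inhibition of sample wells plus 3 SD, cut at about 35% in these data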;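 also: loss of TO-PRO-1 fluorescence as compound displaces dye from 1x1 AA loop RNA; 0% = DMSO only wells and 100% = 100 µM mitoxantrone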
# DNA CAG counter: disrupts DNA CAG TO-PRO-1 complex, flagging rCAG hits. shares compounds with rCAG RNA binder. AID 652068. 4,300 tested, 94% active. inhibition, % at 3 µM. d(CAG) DNA oligo TO-PRO-1 dye displacement, fluorescence;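 active = inhibition above its plate's cutoff, the mean test-well inhibition plus 3 SD, cut at about 4.8% in these data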;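 also: 0% = DNA dye mix with DMSO and 100% = 100 µM mitoxantrone; hits displace the dye from DNA and so lower well fluorescence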
# dCAG dye DR: counter-screen for rCAG binders: inhibitors of DNA CAG TO-PRO-1 complex; shares compounds with rCAG RNA binder; DNA CAG/GTC duplex TO-PRO-1 dye displacement fluorescence; IC50, µM; 250 tested, 20% active; in the data active = IC50 below about 10 µM
# Starred values were filed as active, the others as inactive; i = inactive; . = not tested or not shown. Rows were chosen to be rich in hits. Some 2.8% of all compounds tested hit in one or more screens of this group.
SMILES,MsrA inhibitor,sPLA2-III inh,rCAG RNA binder,bovine MsrA act,rCAG bind conf,DNA CAG counter,others
Cc1ccc(S(=O)(=O)N2[C@H](CC(=O)c3cccc4ccccc34)OC[C@@H]2C)cc1,2,-13,8,.,.,.,
Cc1cc(Cl)ccc1OC(C)C(=O)Nc1ccc(C(=O)Nc2ccccc2C(=O)O)cc1 (stereo not drawn),-1,-48,77*,-6,87*,62*,
CC1CCN(c2ccc(C(=O)O)cc2NS(=O)(=O)c2ccc(C(C)(C)C)cc2)CC1,.,-37,64*,.,64*,26*,
COc1ccccc1/C=N/NC(=O)c1ccc(=O)n(C)c1,3,17,-2,-9,.,.,
Cc1ccc(S(=O)(=O)Oc2ccc(C3C4=C(CCCC4=O)N(CCC(=O)O)C4=C3C(=O)CCC4)cc2Cl)cc1,1,-1,36*,-3,37*,11*,
Cc1cc(NS(=O)(=O)c2ccc(NC(=O)C(C)Oc3ccccc3Cl)cc2)no1 (stereo not drawn),0,-25,36*,-3,19,3,
Cc1ccc(O)c(N=CC2=C(O)c3ccccc3C2=O)c1,2,-12,51*,-1,42*,18*,
Cc1ccc(-c2csc(NC(=O)c3ccno3)n2)cc1,2,5,45*,-1,49*,22*,
CCC(CC)c1nnc(NC(=O)c2ccc3ccccc3n2)s1,2,8,-5,-1,.,.,
O=C1CS(=O)(=O)N(Cc2cccc(F)c2)c2ccc(Br)cc21,1,-27,52*,-2,27,14*,
COc1ccc(C(=O)N/N=C/c2cccc3cccnc23)cc1,2,-12,2,1,.,.,
COC(=O)c1ccccc1NC(=O)c1cnc2sccn2c1=O,1,4,0,-2,.,.,
COc1ccc(/C=N/NC(=O)c2ccc(Cl)c(S(N)(=O)=O)c2)cc1OCC(N)=O,3,6,3,-4,.,.,
O=C(O)c1cc(-c2c[nH]c3ccccc23)nc2cc3ccccc3cc12,2,-45,54*,-5,35*,13*,
COc1ccc(OC)c(C=NNC(=O)c2ccccc2NS(=O)(=O)c2cccs2)c1,4,-7,60*,-4,50*,15*,
O=C(O)CC(C(=O)O)N1C(=O)/C(=C/c2ccc(-c3nc4ccccc4s3)o2)SC1=S (stereo not drawn),1,-11,62*,-2,54*,19*,
COc1ccc(-c2ccc(CN3C(CC(C)C)C(=O)N(Cc4cn(Cc5ccco5)nn4)CCS3(=O)=O)cc2)cc1 (stereo not drawn),1,-50,27,-1,.,.,
N#C/C(=C\c1ccc(O)cc1)C(=O)N1CCCC1,3,0,0,-3,.,.,
O=C(C(=O)N1CCC(c2ccccc2)CC1)c1cccc([N+](=O)[O-])c1,0,-1,4,.,.,.,
CCN(C[C@H]1N[C@@](C)(C(=O)OC)[C@H]2C(=O)N(Cc3ccccc3)C(=O)[C@@H]12)S(=O)(=O)c1ccc(F)cc1,-1,4,-1,5,.,.,
CCOC(=O)C1=C(C)NC(SC(C)=O)=NC1c1ccc(OC(C)=O)c(OC)c1 (stereo not drawn),0,2,2,-13,.,.,
CCc1ccc(S(=O)(=O)/N=C2\C=C(NS(=O)(=O)c3ccccc3)C(=O)c3ccccc32)cc1,1,1,59*,-12,89*,66*,
COc1cccc2cc(C(=O)C3=C(O)C(=O)N(c4cc(C)on4)C3c3cccs3)oc12 (stereo not drawn),0,-1,44*,-11,62*,27*,
O=C(Nc1cc(-c2ccccc2)sc1C(=O)O)c1cccc(F)c1,2,-16,73*,-2,70*,33*,dCAG dye DR=4*
COc1cc(/C=C/c2ccc3cccc(O)c3n2)c(Br)cc1O,1,-27,48*,-2,45*,21*,
SMILES,MsrA inhibitor,sPLA2-III inh,rCAG RNA binder,bovine MsrA act,rCAG bind conf,DNA CAG counter,others
O=[N+]([O-])c1cc([N+](=O)[O-])c(Oc2cccc(Cl)c2Cl)cc1NN1CCCCC1,0,-1,3,-2,.,.,
CN(C)C(=O)NC(NC(=S)Nc1ccccc1)C(Cl)(Cl)Cl (stereo not drawn),-1,6,4,-2,.,.,
O=C(CCCN=C1NS(=O)(=O)c2ccccc21)OCc1ccc(F)cc1,1,2,-1,-5,.,.,
CCn1c(C)cc(/C=C2/SC(=S)NC2=O)c1C,-1,-1,0,-6,.,.,
Cc1cc(C(=O)N/N=C/c2cc(Br)cc([N+](=O)[O-])c2O)c2ccccc2n1,1,-5,49*,-9,58*,20*,
CCOC(=O)CC(=O)CSc1nc(-c2ccccc2)cc(-c2ccccc2)c1C#N,0,-20,11,-4,.,.,
CCN(CC)S(=O)(=O)c1ccc(C(=O)OCC(=O)Nc2ccc(-c3nc4ccc(C)cc4s3)cc2)cc1,-1,9,3,-9,.,.,
O=C(O)c1ccccc1C(=O)N1N=C2/C(=C/c3cccc([N+](=O)[O-])c3)CCCC2C1c1cccc([N+](=O)[O-])c1 (stereo not drawn),1,-19,52*,-4,73*,30*,
O=C(CSc1nnc(-c2ccco2)c(-c2ccco2)n1)c1ccccc1,3,-3,75*,-4,57*,26*,
NC(=S)N/N=C1\CC(n2nnn(-c3cccc(Cl)c3)c2=S)C2COC1O2 (stereo not drawn),-1,9,2,-2,.,.,
CCOc1ccc(S(=O)(=O)N2CCNC(=O)C2)cc1,2,13,54*,-12,3,1,
O=C(CN1C(=O)NC2(CCCCC2)C1=O)NCC(=O)Nc1ccc(F)c(F)c1,0,7,0,-8,.,.,
O=C1C(=Cc2ccco2)CCCC1=Cc1ccco1,1,-4,22,-4,.,.,
CCN(C(=O)CSc1nc2nc(C)cc(C)n2n1)c1cccc(C)c1,0,-1,0,-10,.,.,
COc1cc(/C=C2/C(=O)NN(c3cccc(C)c3)C2=O)cc([N+](=O)[O-])c1O,2,-10,39*,-12,20,6.1*,
COC(=O)c1ccc(-c2nc(CN3CCC(C(=O)N4CCOCC4)CC3)c(C)o2)cc1,.,.,.,-5,.,.,
N#Cc1c(SCC(=O)Nc2cccc(C(F)(F)F)c2)sc2c(O)cc(=O)[nH]c12,2,6,52*,-3,35*,15*,
O=C(NC(=S)Nc1ccc(S(=O)(=O)Nc2nccs2)cc1)c1ccc(Br)o1,0,-5,47*,-12,33,12*,
O=c1cc(-c2ccc(O)cc2)oc2c(C3O[C@H](CO)[C@@H](O)[C@H](O)[C@H]3O)c(O)cc(O)c12 (stereo partly drawn),4,10,2,1,.,.,

# Source: PubChem
